NR5A2 inv ag – suppresses constitutive activity of human LRH-1 | O00482 | HEK293T StAR-luciferase reporter, LRH-1 transfected, 24 h | inhibition, % at 3.6 µM | 360,000 compounds, 0.13% hits;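 active = inhibition above the mean inhibition of all tested compounds plus 3 SD, cut at about 73% in these data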;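 note: 0% = DMSO wells and 100% = reporter-only cells lacking LRH-1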
COUP-TFII inh – NR2F2 (human) inhibition, primary screen. inhibition, % at 8.6 µM. HEK293T NGFI-A luciferase reporter, luminescence. AID 686940. 370,000 compounds, 0.7% hits;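 active = inhibition above a per-plate cutoff, mean inhibition of test wells between control levels plus 3 SD, cut at about 38% in these data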;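 note: cells cotransfected with COUP-TFII expression vector driving the NGFI-A reporter; 0% = median of COUP-TF2 test wells and 100% = reporter-only cells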
Gli-Sufu antag – antagonists of Gli-Sufu signaling | Sufu-KO-LIGHT fibroblasts, Gli luciferase reporter luminescence | inhibition, % at 5 µM | 340,000 compounds, 0.74% hits | AID 588413;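 active = inhibition above about 55%, limit read from the data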;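 note: 0% = DMSO-treated cells and 100% = wells with medium but no cells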
NCOA2 inhibitor – inhibits human steroid receptor coactivator 2; Q15596; HEK293 GAL4-SRC2 luciferase reporter, luminescence; inhibition, % at 9 µM; 370,000 compounds, 0.17% hits; AID 651957;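 active = inhibition above the mean inhibition of all tested compounds plus 3 SD, set per campaign, cut at about 52% in these data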;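 note: 0% = DMSO treated cells and 100% = cells given Gossypol at 36 µM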
NCOA1 inh – human NCOA1 inhibition | 360,000 compounds, 0.12% hits | inhibition, % at 3.6 µM | AID 588354 | HEK293 GAL4-SRC1 luciferase reporter, luminescence | Q15788;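 active = inhibition above the campaign mean plus 3 SD, with each screening campaign given its own cutoff, cut at about 60% in these data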;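 note: 0% = DMSO treated cells and 100% = gossypol at 36 µM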
NCOA3 inh – inhibitors of human steroid receptor coactivator 3 (SRC3); Q9Y6Q9; HEK293 GAL4-SRC3 luciferase reporter, luminescence; inhibition, % at 3.6 µM; 360,000 compounds, 0.17% hits; AID 588352;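 active = inhibition above a per-campaign cutoff, the mean of all compounds plus 3 SD, cut at about 60% in these data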;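 note: 0% = DMSO-treated cells and 100% = gossypol-treated cells at 36 µM; higher means less SRC3-driven luciferase light from the GAL4 reporter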
Gli antag conf – Gli-SUFU antagonism confirmation, single concentration | shares compounds with Gli-Sufu antag | Sufu-KO-LIGHT cells, Gli luciferase reporter, luminescence | inhibition, % at 5 µM | 2,500 compounds, 40% hits | AID 602428;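 active = mean inhibition at 5 µM reaching about 45%, limit read from the data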;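 note: plate controls were DMSO-treated cells for no effect and wells lacking cells for full effect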
SufuKO cytotox – cytotoxicity counter-screen for Gli-SUFU antagonists; AID 651994; 2,500 compounds, 32% hits; cytotoxicity, % at 5 µM; Sufu-KO-LIGHT cells cytotoxicity, ATP luminescence; shares compounds with Gli-Sufu antag;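 active = mean cytotoxicity at 5 µM above about 25%, limit read from the data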;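 note: cells exposed to compound overnight for roughly 16 to 18 hours; plate controls were DMSO wells with cells for no effect and medium without cells for full effect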
Wnt3a counter – Wnt3a reporter inhibition counter-screen; inhibition, % at 6.25 µM; shares compounds with Gli-Sufu antag; 2,500 compounds, 20% hits; Wnt-LIGHT cells, Wnt3a-driven luciferase reporter, luminescence;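 active = mean inhibition above about 25%, limit read from the data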
Starred values were filed as active, the others as inactive; · = no result given. Rows were chosen to be rich in hits. Some 1.3% of all compounds tested hit in one or more screens of this group.

SMILES | NR5A2 inv ag | COUP-TFII inh | Gli-Sufu antag | NCOA2 inhibitor | NCOA1 inh | NCOA3 inh | Gli antag conf | SufuKO cytotox | Wnt3a counter
CCOC(=O)C1(Cc2cccc(OC)c2)CCN(C/C=C/c2ccccc2)CC1 | -4 | 26 | 41 | 24 | -6 | 5 | · | · | ·
Cc1ccc(-c2nnc(NC(=O)c3ccco3)o2)c(C)c1 | -17 | -23 | 73* | -15 | -30 | -22 | 4 | 13 | -15
COC(=O)c1cnc(Oc2ccc(NC(=O)NC(=O)c3c(OC)cccc3OC)cc2)cc1C(F)(F)F | 8 | 18 | 52 | 11 | 2 | -21 | 53* | 58* | -31
CCN(CC)CCN1C(=O)C2C(C(=O)Nc3cc(C)cc(C)c3)C3C=CC2(O3)C1C(=O)NC1CCCCC1 (stereo not drawn) | 11 | -6 | 64* | -31 | -16 | -1 | 12 | 1 | -6
Cc1nn(C)cc1/C=C/C(=O)c1ccccc1 | -99 | -39 | 99* | -43 | -104 | -75 | 14 | 6 | -5
COc1ccc(Cl)cc1C(=O)Nc1ccccc1N1CCN(C(=O)C(C)C)CC1 | 5 | 17 | 50 | -8 | -2 | 2 | 24 | 34* | -54
O=C(Nc1ccc(NC(=O)c2cc3ccccc3o2)cc1)c1ccc2c(c1)OCCO2 | 9 | -2 | 52 | -1 | 17 | 8 | 61* | 2 | 88*
CCNC(=S)NNC(=O)CSc1nnc(SCc2cccc3ccccc23)s1 | · | 0 | · | 1 | · | · | · | · | ·
COc1ccc(C2C(C(=O)Nc3ccc(F)cc3F)CCC(=O)N2c2ccc(OC)cc2)cc1 (stereo not drawn) | · | 0 | · | 1 | · | · | · | · | ·
O=C(C1CC1)N1CCN(c2ccnc3cc(Cl)ccc23)CC1 | 1 | 23 | 32 | -1 | -2 | -5 | · | · | ·
COC(=O)C(CN)CN1C(=O)c2ccccc2C1=O (stereo not drawn) | · | 9 | · | -22 | · | · | · | · | ·
S=C(NCCSCc1ccc(Cl)cc1Cl)Nc1ccccc1 | 16 | 10 | -2 | 14 | -21 | 14 | · | · | ·
CN1OC[C@@H]2CN[C@H](c3ccc(N4CCCCC4)cc3)C[C@@H]21 | · | -1 | · | 4 | · | · | · | · | ·
CC(=O)[C@H]1CC[C@H]2[C@@H]3CCC4=CC(=O)CC[C@]4(C)[C@H]3CC[C@]12C | 23 | 34 | 7 | -16 | 0 | 11 | · | · | ·
O=C(Nc1ccccc1)C1=C[C@H](C2CCCCC2)C[C@H](OCCCCO)O1 | -8 | 12 | 62* | -10 | -24 | 2 | 82* | 4 | -46
CCn1c(=O)n(CC(=O)N2CCCN(Cc3ccccc3)CC2)c(=O)c2ccccc21 | · | 6 | · | -1 | · | · | · | · | ·
C[C@H](O)[C@@H]1CN2CCc3ccc(N4CCOCC4)cc3[C@@H]2C[C@@H]1N(C)C(=O)c1cccc(Cl)c1 | · | 3 | · | 11 | · | · | · | · | ·
Cn1c(CNC(=O)CNC(=O)c2ccccc2F)cc(=O)n(C)c1=O | -2 | -1 | 53 | 2 | 2 | -2 | 4 | 12 | -23
CN(C)S(=O)(=O)c1cccc(NC(=O)COC(=O)CCSc2ccc(Cl)cc2)c1 | -16 | 4 | 3 | 1 | 4 | 20 | · | · | ·
CC(C)(C)C(=O)NC1CCCCN(Cc2cccc(Cl)c2)C1=O (stereo not drawn) | · | 13 | · | 25 | · | · | · | · | ·
COc1ccc(-n2c(-c3ccc(Br)cc3)c[n+]3c2CCCCC3)cc1 | 17 | 26 | 88* | -22 | 20 | 35 | 86* | 41* | 23
CC1CC(C)CN(C(=O)c2nn(C)c3c2CS(=O)(=O)c2ccccc2-3)C1 (stereo not drawn) | 10 | -2 | 53 | 10 | -4 | 14 | 5 | 13 | -22
Fc1ccccc1Cn1ccc2ccc(-c3ccc4ccn(Cc5ccccc5F)c4c3)cc21 | · | 2 | · | -10 | · | · | · | · | ·
O=C(NC1CCCC1)[C@@H]1CCCN1C(=O)[C@@H](NS(=O)(=O)c1ccc(F)cc1F)c1ccccc1 | · | 17 | · | -1 | · | · | · | · | ·
COCCN(Cc1cn(C)nc1-c1ccc(Oc2ccccc2)cc1)C(C)C | 9 | 13 | 57* | -12 | 1 | -2 | 17 | 15 | -61
SMILES | NR5A2 inv ag | COUP-TFII inh | Gli-Sufu antag | NCOA2 inhibitor | NCOA1 inh | NCOA3 inh | Gli antag conf | SufuKO cytotox | Wnt3a counter
CCOc1ccc(NC(=O)CCn2ccnc2)cc1 | 6 | 10 | 3 | -21 | -54 | -2 | · | · | ·
COc1cc(OC)cc(C(=O)Oc2c(CN3CCOCC3)cc(Cl)c3cccnc23)c1 | 0 | 17 | -7 | -2 | 3 | 8 | · | · | ·
O=C(c1ccccc1)N1CCC(c2nc(-c3ccc(S(=O)(=O)NCC4CCCO4)cc3)no2)CC1 (stereo not drawn) | 12 | 18 | 40 | 13 | 9 | 10 | · | · | ·
Nc1nc(N2CCN(C(c3ccccc3)c3ccccc3)CC2)n[nH]1 | -4 | -10 | 66* | -10 | -5 | 22 | 31 | 22 | -15
CN1N=C(N)c2cn(C3OC(COP(=O)(O)O)C(O)C3O)c3ncnc1c23 (stereo not drawn) | -15 | -17 | 89* | -18 | -20 | -22 | 86* | 63* | 71*
FC(F)(F)c1cccc(Nc2cc(-c3ccccc3)nc3ncnn23)c1 | -9 | 13 | -1 | -1 | -6 | 34 | · | · | ·
O=C(CSc1nnc(COc2ccc(Cl)cc2)n1Cc1ccco1)Nc1cccc2ccccc12 | · | 20 | · | -23 | · | · | · | · | ·
CCCCNC(=O)c1cn(CC)c2ccc(S(=O)(=O)N3CCCCCC3)cc2c1=O | -13 | 18 | 52 | 20 | 10 | 2 | 19 | 40* | -28
O=C(N[C@@H]1C/C=C\C[C@H](CC(=O)N(CCO)Cc2ccccc2)C(=O)NC[C@@H](c2ccccc2)OC1=O)OCC1c2ccccc2-c2ccccc21 | -16 | -4 | 67* | 25 | -3 | -3 | 65* | 26* | -6
CC(=O)Nc1ccc(S(=O)(=O)NCc2ccncc2)cc1 | -4 | 17 | 56* | 27 | -3 | 9 | 42 | 15 | 17
CCOC(=O)c1oc2ccc(S(=O)(=O)n3nc(-c4ccc(Cl)cc4)cc3N)cc2c1C | -6 | -9 | 54 | -9 | 14 | -11 | 8 | 18 | -11
Cc1ccc(OCCn2ccnc2)c(C)c1 | 15 | -5 | -3 | -5 | 2 | -1 | · | · | ·
O=C(O)CCCC[n+]1ccccc1 | · | 15 | · | -21 | · | · | · | · | ·
O=C(Cn1c(=O)oc2ccccc21)Nc1ccc(S(=O)(=O)N2CCCCC2)cc1 | -6 | 2 | 54 | 12 | -6 | 7 | 11 | 7 | -21
C#CCN1CC(N(C)CCOC(=O)CSc2ccccc2)CS1(=O)=O (stereo not drawn) | · | -8 | · | -8 | · | · | · | · | ·
